Results from PubChem BioAssay (NCI).
Compounds without any hit were thinned out: in the full panel of roughly 83,000, 20% have a hit.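 Testing used 96-well plates and a 48-hour single-concentration exposure. Example: -40 means 40% of the starting cells died.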 Calls of active or inactive are those of the source. How the source made its calls: active means growth percent below 10; inactive means the rest.

Legend:
Experiment in all cases: NCI-60 one-dose screen, 48 h (100 = growth as untreated, 0 = no growth, -100 = all killed)
Conditions in all cases: 10 µM unless noted
SK-MEL-2 melanoma = system: SK-MEL-2 melanoma
EKVX NSCLC = system: EKVX NSCLC
SN12C renal = system: SN12C renal
UO-31 renal = system: UO-31 renal
TK-10 renal = system: TK-10 renal
ACHN renal = system: ACHN renal
CAKI-1 renal = system: CAKI-1 renal
A498 renal = system: A498 renal
CCRF-CEM leukemia = system: CCRF-CEM leukemia
MOLT-4 leukemia = system: MOLT-4 leukemia
SR leukemia = system: SR leukemia
RPMI-8226 leukemia = system: RPMI-8226 leukemia
OVCAR-8 ovarian = system: OVCAR-8 ovarian
OVCAR-5 ovarian = system: OVCAR-5 ovarian
OVCAR-4 ovarian = system: OVCAR-4 ovarian
SK-OV-3 ovarian = system: SK-OV-3 ovarian
OVCAR-3 ovarian = system: OVCAR-3 ovarian
HS 578T breast = system: HS 578T breast
NCI/ADR-RES ovarian = system: NCI/ADR-RES ovarian
IGROV1 ovarian = system: IGROV1 ovarian

Measured: growth

Cc1nn(-c2ccccc2)c(Oc2ccccc2)c1/C=N/NC(=O)Cn1c(=O)sc2ccccc21
inactive: SK-MEL-2 melanoma 42.6% | EKVX NSCLC 33.3% | SN12C renal 61.4% | UO-31 renal 35% | TK-10 renal 60.7% | ACHN renal 47.2% | CAKI-1 renal 33.4% | A498 renal 45.6% | CCRF-CEM leukemia 49.9% | MOLT-4 leukemia 10.3% | SR leukemia 38.2% | RPMI-8226 leukemia 33.8% | OVCAR-8 ovarian 48.8% | OVCAR-5 ovarian 81.5% | OVCAR-4 ovarian 44.1% | SK-OV-3 ovarian 61% | OVCAR-3 ovarian 61.6% | HS 578T breast 67.6% | NCI/ADR-RES ovarian 44.4%

Cc1c(Cl)cccc1NC(=O)c1sc2nc3c(cc2c1N)CCCC3
inactive: SK-MEL-2 melanoma 22.1% | EKVX NSCLC 52.4% | SN12C renal 41.2% | UO-31 renal 45.8% | TK-10 renal 62.2% | ACHN renal 47.2% | CAKI-1 renal 33.9% | CCRF-CEM leukemia 20.4% | MOLT-4 leukemia 21.6% | RPMI-8226 leukemia 33% | OVCAR-8 ovarian 46.1% | OVCAR-5 ovarian 75.7% | OVCAR-4 ovarian 60.5% | SK-OV-3 ovarian 27.7% | IGROV1 ovarian 57.2% | OVCAR-3 ovarian 10.9% | HS 578T breast 40.3% | NCI/ADR-RES ovarian 27.1%
active: A498 renal -1.63% | SR leukemia 9.71%

CC(C)(C)[C@H](OCc1cn([C@H]2C[C@@H](O)[C@@H](CO)O2)c(=O)[nH]c1=O)c1ccc(C#Cc2ccccc2)cc1[N+](=O)[O-]
inactive: SK-MEL-2 melanoma 81.3% | EKVX NSCLC 67.4% | SN12C renal 88.5% | UO-31 renal 72% | TK-10 renal 61.7% | ACHN renal 77.4% | CAKI-1 renal 79.3% | A498 renal 95% | CCRF-CEM leukemia 72.2% | MOLT-4 leukemia 57.6% | SR leukemia 35.7% | RPMI-8226 leukemia 36.8% | OVCAR-8 ovarian 87% | OVCAR-5 ovarian 97.6% | OVCAR-4 ovarian 85% | SK-OV-3 ovarian 93.5% | IGROV1 ovarian 88% | OVCAR-3 ovarian 87.7% | HS 578T breast 77.9% | NCI/ADR-RES ovarian 87.5%

Cc1cc([N+](=O)[O-])ccc1NC(=O)c1ccc2c(c1)nc(-c1ccccc1)n2C1CCCCC1
inactive: SK-MEL-2 melanoma 87.4% | EKVX NSCLC 73% | SN12C renal 98.6% | UO-31 renal 62.4% | TK-10 renal 84.3% | ACHN renal 89.6% | CAKI-1 renal 70.3% | A498 renal 122% | CCRF-CEM leukemia 68.5% | MOLT-4 leukemia 52% | SR leukemia 39.5% | RPMI-8226 leukemia 76.2% | OVCAR-8 ovarian 87.6% | OVCAR-5 ovarian 95.5% | OVCAR-4 ovarian 95.2% | SK-OV-3 ovarian 100% | IGROV1 ovarian 111% | OVCAR-3 ovarian 92.8% | HS 578T breast 88.1% | NCI/ADR-RES ovarian 87.9%

NCCNc1ccc([N+](=O)[O-])cc1
inactive: SK-MEL-2 melanoma 97.2% | EKVX NSCLC 137% | SN12C renal 103% | UO-31 renal 87.1% | TK-10 renal 96.2% | ACHN renal 108% | CAKI-1 renal 113% | A498 renal 106% | CCRF-CEM leukemia 94.5% | MOLT-4 leukemia 96.2% | SR leukemia 100% | RPMI-8226 leukemia 93% | OVCAR-8 ovarian 113% | OVCAR-5 ovarian 115% | OVCAR-4 ovarian 112% | SK-OV-3 ovarian 109% | IGROV1 ovarian 111% | OVCAR-3 ovarian 134% | HS 578T breast 106% | NCI/ADR-RES ovarian 116%

COc1cc(C2CC(c3cccc(Nc4ccncc4)c3)=Nc3c(N)ncnc3N2)cc(OC)c1OC (stereo unspecified)
inactive: SK-MEL-2 melanoma 92.6% | EKVX NSCLC 87.2% | SN12C renal 93.9% | UO-31 renal 98.5% | TK-10 renal 110% | ACHN renal 95.1% | CAKI-1 renal 85% | A498 renal 87.4% | CCRF-CEM leukemia 73.2% | MOLT-4 leukemia 85.6% | SR leukemia 30.1% | RPMI-8226 leukemia 71.8% | OVCAR-8 ovarian 93.6% | OVCAR-5 ovarian 111% | OVCAR-4 ovarian 84.1% | SK-OV-3 ovarian 88.3% | IGROV1 ovarian 95.8% | OVCAR-3 ovarian 88.9% | HS 578T breast 95% | NCI/ADR-RES ovarian 96.7%

C=C1CC[C@@H]2[C@](C)(COC(C)=O)[C@H](OC(C)=O)CC[C@@]2(C)[C@@H]1CC(Nc1ccc(S(=O)(=O)Nc2nccc(C)n2)cc1)C1=CCOC1=O (stereo partly specified)
active: ACHN renal -37.2% | CCRF-CEM leukemia -19.2% | MOLT-4 leukemia -1.85% | SR leukemia 0.793% | RPMI-8226 leukemia -5.56% | OVCAR-3 ovarian -45%
inactive: SK-MEL-2 melanoma 40.1% | EKVX NSCLC 79.2% | SN12C renal 25.1% | UO-31 renal 33.4% | TK-10 renal 83% | CAKI-1 renal 61.4% | A498 renal 96.8% | OVCAR-8 ovarian 10.5% | OVCAR-5 ovarian 26.9% | OVCAR-4 ovarian 32.3% | SK-OV-3 ovarian 101% | HS 578T breast 68.6% | NCI/ADR-RES ovarian 20.9%

COc1cc(OCc2cccc(-c3ccc4c(c3)OCCO4)c2C)cc(OC)c1C=O
active: A498 renal -10.4%
inactive: SK-MEL-2 melanoma 58.3% | EKVX NSCLC 53.7% | SN12C renal 68.2% | UO-31 renal 51% | TK-10 renal 43.4% | ACHN renal 48% | CAKI-1 renal 25.9% | CCRF-CEM leukemia 59.1% | MOLT-4 leukemia 56.4% | SR leukemia 37.3% | RPMI-8226 leukemia 29.6% | OVCAR-8 ovarian 70.4% | OVCAR-5 ovarian 68.7% | OVCAR-4 ovarian 35.9% | IGROV1 ovarian 68.1% | OVCAR-3 ovarian 60.5% | HS 578T breast 75.9% | NCI/ADR-RES ovarian 70.4%

C=C(C)[C@@H]1CCC[C@]2(C(=O)OC)CC[C@]3(C)[C@@H](CC[C@@H]4[C@@]5(C)CCCNC(C)(C)[C@@H]5CC[C@]43C)[C@@H]12
inactive: SK-MEL-2 melanoma 94% | EKVX NSCLC 88.2% | SN12C renal 92.1% | UO-31 renal 57.7% | TK-10 renal 90.4% | ACHN renal 88.2% | CAKI-1 renal 73.3% | A498 renal 106% | CCRF-CEM leukemia 84% | MOLT-4 leukemia 76.9% | SR leukemia 54.5% | RPMI-8226 leukemia 75.7% | OVCAR-8 ovarian 89.6% | OVCAR-5 ovarian 86.4% | OVCAR-4 ovarian 88.1% | SK-OV-3 ovarian 95.8% | OVCAR-3 ovarian 74.4% | HS 578T breast 87.4% | NCI/ADR-RES ovarian 98.8%

C=C(C[n+]1ccccc1)[C@@H]1CC[C@]2(C(=O)OC)CC[C@]3(C)[C@H](CC[C@@H]4[C@@]5(C)CCC(=O)C(C)(C)[C@@H]5CC[C@]43C)[C@@H]12
inactive: SK-MEL-2 melanoma 89% | EKVX NSCLC 93.4% | SN12C renal 87.8% | UO-31 renal 86.4% | TK-10 renal 102% | ACHN renal 95.4% | CAKI-1 renal 83.5% | A498 renal 88.7% | CCRF-CEM leukemia 82.6% | MOLT-4 leukemia 78.9% | SR leukemia 84.8% | RPMI-8226 leukemia 52.3% | OVCAR-8 ovarian 90.3% | OVCAR-5 ovarian 101% | OVCAR-4 ovarian 55% | SK-OV-3 ovarian 99% | OVCAR-3 ovarian 58.9% | HS 578T breast 87.9% | NCI/ADR-RES ovarian 103%

Cc1ccc(Nc2nc(N)nc(N)c2N=O)cc1Cl
inactive: SK-MEL-2 melanoma 85.8% | EKVX NSCLC 81.5% | SN12C renal 90% | UO-31 renal 56.5% | TK-10 renal 96.2% | ACHN renal 72.2% | CAKI-1 renal 82.2% | A498 renal 119% | CCRF-CEM leukemia 89.8% | MOLT-4 leukemia 68.7% | SR leukemia 72.5% | RPMI-8226 leukemia 78.3% | OVCAR-8 ovarian 95.8% | OVCAR-5 ovarian 93.9% | OVCAR-4 ovarian 76.9% | IGROV1 ovarian 37.7% | OVCAR-3 ovarian 68.3% | HS 578T breast 75.2% | NCI/ADR-RES ovarian 79.3%

O=C(Nc1ccc(Cl)cc1)C1=NCCCCN1
inactive: SK-MEL-2 melanoma 97.7% | EKVX NSCLC 80% | SN12C renal 94.5% | UO-31 renal 55.4% | TK-10 renal 90% | ACHN renal 59.1% | CAKI-1 renal 53.8% | A498 renal 98.6% | CCRF-CEM leukemia 89.2% | MOLT-4 leukemia 95.4% | SR leukemia 116% | RPMI-8226 leukemia 96.3% | OVCAR-8 ovarian 91% | OVCAR-5 ovarian 85.6% | OVCAR-4 ovarian 109% | IGROV1 ovarian 79.8% | OVCAR-3 ovarian 96.9% | HS 578T breast 97.9% | NCI/ADR-RES ovarian 89.3%

CC(=O)O[C@H]1CC[C@@]2(C)C(=CC[C@@H]3[C@@H]2CC[C@]2(C)C(Cl)=C(c4nc5ccc(Cl)cn5c4NC(C)(C)C)C[C@@H]32)C1
inactive: SK-MEL-2 melanoma 99.9% | EKVX NSCLC 88.1% | SN12C renal 97.7% | UO-31 renal 86.6% | TK-10 renal 89.3% | ACHN renal 92.1% | CAKI-1 renal 65.1% | A498 renal 92.8% | CCRF-CEM leukemia 92.3% | MOLT-4 leukemia 101% | SR leukemia 93% | RPMI-8226 leukemia 93.9% | OVCAR-8 ovarian 96.9% | OVCAR-5 ovarian 91.5% | OVCAR-4 ovarian 90.3% | SK-OV-3 ovarian 105% | OVCAR-3 ovarian 100% | HS 578T breast 85.6% | NCI/ADR-RES ovarian 95.4%

COc1ccc(/C=N/NC(=O)Cn2nnc3ccccc32)cc1
inactive: SK-MEL-2 melanoma 100% | EKVX NSCLC 101% | SN12C renal 86.6% | UO-31 renal 77.8% | TK-10 renal 111% | ACHN renal 94.6% | CAKI-1 renal 90.4% | A498 renal 98.4% | CCRF-CEM leukemia 106% | MOLT-4 leukemia 93% | SR leukemia 96% | RPMI-8226 leukemia 101% | OVCAR-8 ovarian 96.7% | OVCAR-5 ovarian 104% | OVCAR-4 ovarian 115% | SK-OV-3 ovarian 95.5% | OVCAR-3 ovarian 95% | HS 578T breast 77.6% | NCI/ADR-RES ovarian 104%
